Test results: PubChem BioAssay (NCATS)
Inconclusive results are not listed. Where a call stands in place of a potency, no number is given. Activity calls are given as the source filed them. Calls follow the shape of the dose curve; as a rule, active = well fitted inhibition curve with a large enough effect; inconclusive = small, poorly fitted or top-dose-only effect; inactive = flat fitted curve, though single readings scatter.

What was measured:
Assay in all cases: qHTS profiling for inhibitors of Plasmodium falciparum proliferation (AID 504749); also: nearly all actives have a fitted effect of over 60% in size
Settings in all cases: P. falciparum in erythrocytes, SYBR Green DNA, 72 h; series mostly up to 28.7 µM
CP250 = test system: CP250
In short: (§1)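 Parasite proliferation within erythrocytes, 72 h exposure. Endpoint: SYBR Green I fluorescence after overnight lysis at room temperature. Controls: 0.29 uM artemisinin, DMSO.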

CP252 = test system: CP252
In short: as §1

CP256 = test system: CP256
In short: as §1

CP260 = test system: CP260
In short: as §1

CP262 = test system: CP262
In short: as §1

CP265 = test system: CP265
In short: as §1

CP266 = test system: CP266
In short: as §1

CP268 = test system: CP268
In short: as §1

CP269 = test system: CP269
In short: as §1

CP286 = test system: CP286
In short: as §1

CP291 = test system: CP291
In short: as §1

CP297 = test system: CP297
In short: as §1

CP305 = test system: CP305
In short: as §1

CP315 = test system: CP315
In short: as §1

CP325 = test system: CP325
In short: as §1

CP329 = test system: CP329
In short: as §1

CP335 = test system: CP335
In short: as §1

DFO2036 = test system: DFO2036
In short: as §1

DIV14 = test system: DIV14
In short: as §1

DIV17 = test system: DIV17
In short: as §1
Potency is read from the fitted curve at half-maximal effect.

| SMILES | Potency (CP250) | Potency (CP252) | Potency (CP256) | Potency (CP260) | Potency (CP262) | Potency (CP265) | Potency (CP266) | Potency (CP268) | Potency (CP269) | Potency (CP286) | Potency (CP291) | Potency (CP297) | Potency (CP305) | Potency (CP315) | Potency (CP325) | Potency (CP329) | Potency (CP335) | Potency (DFO2036) | Potency (DIV14) | Potency (DIV17) |
| --- | --- | --- | --- | --- | --- | --- | --- | --- | --- | --- | --- | --- | --- | --- | --- | --- | --- | --- | --- | --- |
| C=CCN1CCC23c4c5ccc(O)c4O[C@H]2C(=O)CC[C@@]3(O)C1C5 (stereo partly drawn) | inactive | inactive | inactive | inactive | inactive | inactive | inactive | inactive | inactive | inactive | inactive | inactive | inactive | inactive | inactive | inactive | inactive | inactive | inactive | inactive |
| Clc1ccccc1Cl | inactive | inactive | inactive | inactive | inactive | inactive | inactive | inactive | inactive | inactive | inactive | inactive | inactive | inactive | inactive | inactive | inactive | inactive | inactive | inactive |
| CCCC(C)(COC(N)=O)COC(=O)NC1CC1 (stereo not drawn) | inactive | inactive | inactive | inactive | inactive | inactive | inactive | inactive | inactive | inactive | inactive | inactive | inactive | inactive | inactive | inactive | inactive | inactive | inactive | inactive |
| CC(=O)OC1CN2CCC1CC2 (stereo not drawn) | inactive | inactive | inactive | inactive | inactive | inactive | inactive | inactive | inactive | inactive | inactive | inactive | inactive | inactive | inactive | inactive | inactive | inactive | inactive | inactive |
| Oc1cc(Cl)c(Cl)cc1Cl | inactive | inactive | inactive | inactive | inactive | inactive | inactive | inactive | inactive | inactive | inactive | inactive | inactive | inactive | inactive | inactive | inactive | inactive | – | – |
| CCC1(c2ccccc2)C(=O)NC(=O)NC1=O | inactive | inactive | inactive | inactive | inactive | inactive | inactive | inactive | inactive | inactive | inactive | inactive | inactive | inactive | inactive | inactive | inactive | inactive | inactive | inactive |
| CNC(=O)OCC[N+](C)(C)C | inactive | inactive | inactive | inactive | inactive | inactive | inactive | inactive | inactive | inactive | inactive | inactive | inactive | inactive | inactive | inactive | inactive | inactive | inactive | inactive |
| O=[N+]([O-])c1ccc(F)c([N+](=O)[O-])c1 | inactive | inactive | inactive | inactive | inactive | inactive | inactive | inactive | inactive | inactive | inactive | inactive | inactive | inactive | inactive | inactive | inactive | inactive | inactive | inactive |
| CCC(=O)O[C@@](Cc1ccccc1)(c1ccccc1)[C@@H](C)CN(C)C | inactive | inactive | inactive | inactive | inactive | inactive | inactive | inactive | inactive | inactive | inactive | inactive | inactive | inactive | inactive | inactive | inactive | inactive | – | – |
| C=CCN=C=S | inactive | inactive | inactive | inactive | inactive | inactive | inactive | – | – | inactive | – | – | – | – | inactive | – | inactive | inactive | inactive | – |
| c1cc2c(c(NC3=NCCN3)c1)CCCC2 | inactive | inactive | inactive | inactive | inactive | inactive | inactive | – | – | inactive | – | – | – | – | inactive | – | inactive | inactive | 15.1 µM (active) | – |
| c1ccc2sc(SNC3CCCCC3)nc2c1 | inactive | inactive | inactive | inactive | inactive | inactive | inactive | inactive | inactive | inactive | inactive | inactive | inactive | inactive | inactive | inactive | inactive | inactive | inactive | inactive |
| [O]=[Cr](=[O])([OH])[O][Cr](=[O])(=[O])[OH] | inactive | inactive | inactive | 11.2 µM (active) | inactive | inactive | inactive | inactive | inactive | inactive | inactive | inactive | inactive | inactive | inactive | inactive | inactive | inactive | inactive | inactive |
| ClC=C(Cl)Cl | inactive | inactive | inactive | inactive | inactive | inactive | inactive | inactive | inactive | inactive | inactive | inactive | inactive | inactive | inactive | inactive | inactive | inactive | inactive | inactive |
| NCC(O)c1cccc(O)c1 (stereo not drawn) | inactive | inactive | inactive | inactive | inactive | inactive | – | inactive | inactive | inactive | inactive | inactive | inactive | inactive | inactive | inactive | inactive | inactive | inactive | inactive |
| CCC1C(C)=NN=C(c2ccc(OC)c(OC)c2)c2cc(OC)c(OC)cc21 (stereo not drawn) | inactive | inactive | inactive | inactive | inactive | inactive | inactive | inactive | inactive | – | inactive | – | inactive | inactive | inactive | inactive | inactive | inactive | – | – |

| SMILES | Potency (CP250) | Potency (CP252) | Potency (CP256) | Potency (CP260) | Potency (CP262) | Potency (CP265) | Potency (CP266) | Potency (CP268) | Potency (CP269) | Potency (CP286) | Potency (CP291) | Potency (CP297) | Potency (CP305) | Potency (CP315) | Potency (CP325) | Potency (CP329) | Potency (CP335) | Potency (DFO2036) | Potency (DIV14) | Potency (DIV17) |
| --- | --- | --- | --- | --- | --- | --- | --- | --- | --- | --- | --- | --- | --- | --- | --- | --- | --- | --- | --- | --- |
| O=c1[nH]cc(N(CCCl)CCCl)c(=O)[nH]1 | inactive | inactive | inactive | inactive | inactive | inactive | inactive | inactive | inactive | inactive | inactive | inactive | inactive | inactive | – | inactive | inactive | inactive | inactive | inactive |
| O=C1CC[C@@]2(O)C3Cc4ccc(O)c5c4C2(CCN3CC2CC2)[C@H]1O5 (stereo partly drawn) | inactive | inactive | inactive | inactive | inactive | inactive | inactive | inactive | inactive | inactive | inactive | inactive | inactive | inactive | inactive | inactive | – | inactive | inactive | inactive |
| ClC(Cl)(Cl)Cl | inactive | inactive | inactive | inactive | inactive | inactive | inactive | inactive | inactive | inactive | inactive | inactive | inactive | inactive | inactive | inactive | inactive | inactive | inactive | inactive |
| CCC1(C)CC(=O)NC(=O)C1 | inactive | inactive | inactive | inactive | inactive | inactive | inactive | inactive | inactive | inactive | inactive | inactive | inactive | inactive | inactive | inactive | inactive | inactive | inactive | inactive |
| O=[N+]([O-])c1ccccc1 | inactive | inactive | inactive | inactive | inactive | inactive | inactive | inactive | inactive | inactive | inactive | inactive | inactive | inactive | inactive | inactive | – | inactive | inactive | inactive |
| C=CCN(C1=NCCN1)c1c(Cl)cccc1Cl | inactive | inactive | inactive | inactive | inactive | inactive | inactive | inactive | inactive | inactive | – | inactive | inactive | inactive | inactive | inactive | inactive | inactive | inactive | inactive |
| CCC1(CC)C(=O)NC(=O)N(C)C1=O | inactive | inactive | inactive | inactive | inactive | inactive | – | inactive | inactive | inactive | inactive | inactive | inactive | inactive | inactive | inactive | inactive | inactive | inactive | – |
| CC(C)Nc1ccc(Nc2ccccc2)cc1 | 5.01 µM (active) | 7.08 µM (active) | 7.94 µM (active) | 5.62 µM (active) | 4.78 µM (active) | 11.2 µM (active) | 8.49 µM (active) | 10.7 µM (active) | 6.75 µM (active) | 8.91 µM (active) | 15.1 µM (active) | 4.78 µM (active) | 13.5 µM (active) | 4.78 µM (active) | 6.01 µM (active) | 6.01 µM (active) | – | 5.01 µM (active) | 12 µM (active) | 13.5 µM (active) |
| CCON=O | inactive | inactive | inactive | inactive | inactive | inactive | inactive | inactive | inactive | inactive | inactive | inactive | inactive | inactive | inactive | inactive | inactive | inactive | inactive | inactive |
| O=[N+]([O-])c1cc(I)c(O)c(I)c1 | inactive | inactive | inactive | inactive | inactive | inactive | – | inactive | inactive | inactive | inactive | inactive | inactive | inactive | inactive | inactive | inactive | inactive | inactive | inactive |
| ClC1C(Cl)C(Cl)C(Cl)C(Cl)C1Cl (stereo not drawn) | inactive | inactive | inactive | inactive | inactive | inactive | inactive | inactive | inactive | inactive | inactive | inactive | inactive | inactive | inactive | inactive | inactive | inactive | – | inactive |
| CCNC(C)Cc1cccc(C(F)(F)F)c1 (stereo not drawn) | inactive | inactive | inactive | inactive | inactive | inactive | inactive | inactive | inactive | inactive | inactive | inactive | inactive | inactive | inactive | inactive | – | inactive | inactive | inactive |
| CC1CCC(C(C)C)C(OC(=O)c2ccccc2N)C1 (stereo not drawn) | inactive | inactive | inactive | inactive | inactive | inactive | inactive | inactive | inactive | inactive | inactive | inactive | inactive | inactive | inactive | inactive | inactive | inactive | – | inactive |
| Clc1ccc(C2(Cn3cncn3)OCCO2)c(Cl)c1 | inactive | inactive | inactive | inactive | inactive | inactive | inactive | inactive | inactive | inactive | inactive | inactive | inactive | inactive | inactive | inactive | inactive | inactive | inactive | inactive |
| O=C(NCNC(=O)NC1C(=O)NC(=O)N1CO)NC1C(=O)NC(=O)N1CO (stereo not drawn) | inactive | inactive | inactive | inactive | inactive | inactive | inactive | – | inactive | inactive | inactive | inactive | inactive | inactive | inactive | inactive | inactive | inactive | inactive | inactive |
